Experimental data reported in PubChem BioAssay (Tox21).
Results filed as inconclusive are left out. Calls of active or inactive are those of the source. Unless noted, calls come from the whole dose curve; as a rule, active = well fitted curve in the direction sought with a large enough effect in the repeat runs; inconclusive = weak or mixed curves; inactive = no such curve, though single readings can be large; an effect the other way counts as inactive or inconclusive.

Tests used:
[1] = qHTS assay for small molecule agonists of the p53 signaling pathway (AID 651631; calls by dose curve; note: nearly all actives have a fitted effect of over 15% in size)
How it was run: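 HCT-116 cells carrying a stable p53 response element–beta-lactamase reporter were plated, rested 5 h at 37 °C, then exposed to compound in DMSO for 16 h at 37 °C; reporter activity was read as FRET substrate fluorescence after 2 h at room temperature.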

[2] = qHTS assay for small molecules that induce genotoxicity in human embryonic kidney cells expressing luciferase-tagged ATAD5 (AID 651632); note: nearly all actives have a fitted effect of over 15% in size
How it was run: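 Luminescent reporter readout, HEK293T ATAD5-luc line: 16 hr drug exposure (37C, 5% CO2) followed by Amplite, 30 min RT.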

[3] = qHTS assay for small molecule agonists of the p53 signaling pathway - cell viability (AID 651633; calls by dose curve; note: series mostly up to about 83 µM; nearly all actives have a fitted effect of over 30% in size)
How it was run: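 Viability counter-read: CellTiter-Glo luminescence (30 min, room temperature) in the same p53RE-bla plates. These plates had been exposed to compounds for 16 h at 37 C.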

[4] = qHTS assay for small molecules that induce genotoxicity in human embryonic kidney cells expressing luciferase-tagged ATAD5 - cell viability (AID 651634; calls by dose curve; note: nearly all actives have a fitted effect of over 25% in size)
How it was run: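 Viability read: CellTiter-Fluor fluorescence, 30 min at 37C. Cells: HEK293T, luciferase-tagged ATAD5. Exposure: 15.5 hr, 37C, 5% CO2, compound or DMSO vehicle.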

[5] = qHTS assay for small molecule disruptors of the mitochondrial membrane potential - cell viability (AID 720634; calls by dose curve;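 note: human HepG2 liver cancer cells; series mostly up to about 83 µM; nearly all actives have a fitted effect of over 20% in size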)
How it was run: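 HepG2, 1 hr compound, 37 C. ATP luminescence via CellTiter-Glo, 30 min RT, same well as m-MPI.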

[6] = qHTS assay for small molecule disruptors of the mitochondrial membrane potential (AID 720635)
How it was run: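 Mitochondrial membrane potential tracked with Mito-MPS dye, red aggregates (ex 540/em 590 nm) against green monomers (ex 490/em 535 nm). Compound treatment 1 hr at 37C, dye 30 min in HepG2.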

[7] = qHTS assay to test for compound auto fluorescence at 590 nm (red) in HepG2 cells (AID 720674)
How it was run: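 1 hr compound incubation on HepG2 cells, 37 C, 5% CO2; plate read ex 540 nm / em 590 nm; intensities reported as Rose Bengal sodium equivalents.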

[8] = qHTS assay to test for compound auto fluorescence at 535 nm (green) in HepG2 cells (AID 720675)
[9] = qHTS assay to test for compound auto fluorescence at 460 nm (blue) in HEK293 cells (AID 720678)
How it was run: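 HEK293 cells (2,000 per well, medium with 10% dialyzed FBS) attached for 4-5 hr at 37C, then received compound and stood overnight at 37C, 5% CO2. Blue fluorescence was read at Ex/Em 405/460 nm and expressed relative to triamterene.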

[10] = qHTS assay to test for compound auto fluorescence at 590 nm (red) in HEK293 cells (AID 720679)
How it was run: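 HEK293 cells (2,000/well, medium with 10% dialyzed FBS) attached for 4-5 hr at 37C, received 23 nL compound and were incubated overnight at 37C, 5% CO2. Red fluorescence was then read at 540/590nm Ex/Em, referenced to Rose Bengal sodium.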

[11] = qHTS assay to test for compound auto fluorescence at 535 nm (green) in HEK293 cells (AID 720680)
[12] = qHTS assay to test for compound auto fluorescence at 460 nm (blue) in HEK293 cell free culture (AID 720681)
How it was run: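 Blue fluorescence (Ex 405/Em 460 nm, triamterene-equivalent) was read immediately after pin transfer of compound or DMSO into medium (DMEM, 10% FBS) without cells.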

[13] = qHTS assay to test for compound auto fluorescence at 535 nm (green) in HEK293 cell free culture (AID 720682)
How it was run: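 Read-out: 485/535 nm fluorescence intensity, calibrated against fluorescein. Medium only (DMEM + 10% FBS, no cells); test compound or DMSO vehicle added by pintool before plate reading.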

[14] = qHTS assay to test for compound auto fluorescence at 590 nm (red) in HEK293 cell free culture (AID 720683)
How it was run: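 Red-channel autofluorescence of compounds in culture medium (DMEM, 10% FBS), no cells, measured at 540/590 nm. Rose Bengal sodium is the reference fluorophore for equivalence.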

[15] = qHTS assay to test for compound auto fluorescence at 590 nm (red) in HepG2 cell free culture (AID 720684)
How it was run: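 Plate contents were MEM with 10% FBS plus test compound or DMSO, no cells. Fluorescence was recorded with 540 nm excitation and 590 nm emission.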

[16] = qHTS assay to test for compound auto fluorescence at 460 nm (blue) in HepG2 cell free culture (AID 720685)
How it was run: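 Compound (23 nL) or DMSO pinned into cell-free MEM with 10% FBS; blue fluorescence read at 405/460 nm excitation/emission, expressed as auto-fluorescence equivalency to triamterene.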

[17] = qHTS assay to test for compound auto fluorescence at 535 nm (green) in HepG2 cell free culture (AID 720686)
[18] = qHTS assay to test for compound auto fluorescence at 460 nm (blue) in HepG2 cells (AID 720687)
How it was run: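 Blue-channel autofluorescence (Ex/Em 405/460 nm, triamterene-equivalent) was measured after 1 hr compound exposure at 37 C, 5% CO2. Cells were HepG2, plated overnight at 37 C in MEM plus 10% FBS.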

[19] = biological target: Glucocorticoid receptor (Homo sapiens) (UniProt P04150); assay: qHTS assay to identify small molecule agonists of the glucocorticoid receptor (GR) signaling pathway (AID 720691; active = well fitted activation curve with a large enough effect in the signal ratio in the repeat runs, not every such curve was filed as active; the % refers to the signal ratio)
How it was run: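 qHTS in GR-bla HeLa cells: 4 h settling at 37 C/5% CO2, 18 h compound incubation at 37 C, 2 h LiveBLAzer B/G FRET substrate at room temperature, fluorescence intensity measured.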

[20] = biological target: Glucocorticoid receptor (Homo sapiens) (UniProt P04150); assay: qHTS assay to identify small molecule antagonists of the glucocorticoid receptor (GR) signaling pathway (AID 720692; active = well fitted inhibition curve with a large enough effect in the signal ratio in the repeat runs, not every such curve was filed as active; the % refers to the signal ratio)
How it was run: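 Inhibition of glucocorticoid signalling is measured in HeLa cells with a GRE-controlled beta-lactamase reporter; cells are co-treated with compound and 5 nM dexamethasone (final) for 18 h before FRET substrate readout.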
% is set by controls: 0 for no effect and ±100 for the full control effect.

Chain of Glucocorticoid receptor (Homo sapiens) (P04150 whole entry, looked up): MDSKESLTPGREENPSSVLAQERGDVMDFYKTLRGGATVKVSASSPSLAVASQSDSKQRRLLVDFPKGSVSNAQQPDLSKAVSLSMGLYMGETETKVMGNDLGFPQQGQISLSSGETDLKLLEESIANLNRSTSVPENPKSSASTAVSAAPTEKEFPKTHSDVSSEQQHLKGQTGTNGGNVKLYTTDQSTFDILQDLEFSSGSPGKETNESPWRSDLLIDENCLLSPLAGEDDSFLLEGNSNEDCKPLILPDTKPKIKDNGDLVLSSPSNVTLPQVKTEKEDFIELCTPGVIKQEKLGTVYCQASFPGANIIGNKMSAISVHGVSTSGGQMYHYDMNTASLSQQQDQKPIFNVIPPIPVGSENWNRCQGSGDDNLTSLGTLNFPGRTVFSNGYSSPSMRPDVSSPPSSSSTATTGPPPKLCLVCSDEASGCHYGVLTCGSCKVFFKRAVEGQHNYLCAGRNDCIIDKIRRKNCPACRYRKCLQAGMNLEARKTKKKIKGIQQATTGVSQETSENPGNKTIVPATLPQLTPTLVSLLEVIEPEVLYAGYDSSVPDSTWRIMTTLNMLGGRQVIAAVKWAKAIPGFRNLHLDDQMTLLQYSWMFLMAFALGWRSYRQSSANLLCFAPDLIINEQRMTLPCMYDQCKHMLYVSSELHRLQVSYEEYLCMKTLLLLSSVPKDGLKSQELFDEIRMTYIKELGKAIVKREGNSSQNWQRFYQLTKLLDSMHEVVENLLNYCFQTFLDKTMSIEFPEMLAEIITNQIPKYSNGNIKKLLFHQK

O=C(O)CCNC(=O)c1ccccc1
inactive: outcome [1] | outcome [2] | outcome [3] | Potency [4] | outcome [5] | Potency [6] | outcome [7] | outcome [8] | outcome [9] | outcome [10] | outcome [11] | outcome [12] | outcome [13] | outcome [14] | outcome [15] | outcome [16] | outcome [17] | outcome [18] | Potency [19] | outcome [20]

CCN1CN(CC)CN(CC)C1
inactive: outcome [1] | outcome [2] | outcome [3] | Potency [4] | outcome [5] | Potency [6] | outcome [7] | outcome [8] | outcome [9] | outcome [10] | outcome [11] | outcome [12] | outcome [13] | outcome [14] | outcome [15] | outcome [16] | outcome [17] | outcome [18] | Potency [19] | outcome [20]

CCCCCCCCC(=O)OCC
inactive: outcome [1] | outcome [2] | outcome [3] | Potency [4] | outcome [5] | Potency [6] | outcome [7] | outcome [8] | outcome [9] | outcome [10] | outcome [11] | outcome [12] | outcome [13] | outcome [14] | outcome [15] | outcome [16] | outcome [17] | outcome [18] | outcome [20]

O=C(Oc1ccccc1C(=O)O)c1ccccc1O
inactive: outcome [1] | outcome [2] | outcome [3] | Potency [4] | outcome [5] | Potency [6] | outcome [7] | outcome [8] | outcome [9] | outcome [10] | outcome [11] | outcome [12] | outcome [13] | outcome [14] | outcome [15] | outcome [16] | outcome [17] | outcome [18]

C=C(C)C(=O)OCCCCCCOC(=O)C(=C)C
inactive: outcome [1] | outcome [2] | outcome [3] | Potency [4] | outcome [5] | Potency [6] | outcome [7] | outcome [8] | outcome [9] | outcome [10] | outcome [11] | outcome [12] | outcome [13] | outcome [14] | outcome [15] | outcome [16] | outcome [17] | outcome [18]

CCN(CCO)c1cccc(C)c1
inactive: outcome [1] | outcome [2] | outcome [3] | Potency [4] | outcome [5] | Potency [6] | outcome [7] | outcome [8] | outcome [9] | outcome [10] | outcome [11] | outcome [12] | outcome [13] | outcome [14] | outcome [15] | outcome [16] | outcome [17] | outcome [18]

CC(C)COC(=O)/C=C/c1ccccc1
inactive: outcome [1] | outcome [2] | outcome [3] | Potency [4] | outcome [5] | Potency [6] | outcome [7] | outcome [8] | outcome [9] | outcome [10] | outcome [11] | outcome [12] | outcome [13] | outcome [14] | outcome [15] | outcome [16] | outcome [17] | outcome [18]

CCOC(=O)CCc1ccccc1
inactive: outcome [1] | outcome [2] | outcome [3] | Potency [4] | outcome [5] | Potency [6] | outcome [7] | outcome [8] | outcome [9] | outcome [10] | outcome [11] | outcome [12] | outcome [13] | outcome [14] | outcome [15] | outcome [16] | outcome [17] | outcome [18]

CCCCCCCCCCCCCCCCI
inactive: outcome [1] | outcome [2] | outcome [3] | Potency [4] | outcome [5] | Potency [6] | fluorescence, relative to Rose Bengal [7] 0.0421% [at 18.6 µM] | fluorescence, % of fluorescein control [8] -0.0199% [at 18.6 µM] | fluorescence, % of triamterene [9] 0.0613% [at 18.6 µM] | fluorescence, % of fluorescent control [10] 0.21% [at 18.6 µM] | fluorescence, % of fluorescein [11] 0.0243% [at 18.6 µM] | fluorescence, % of fluorescent control [12] -0.0222% [at 18.6 µM] | activity change [13] -0.0077% [at 18.6 µM] | fluorescence, % of fluorescent control [14] 0.0155% [at 18.6 µM] | fluorescence, % of Rose Bengal [15] -0.0349% [at 18.6 µM] | fluorescence, % of fluorescent control [16] -0.142% [at 18.6 µM] | fluorescence, % of fluorescein control [17] 0.0097% [at 18.6 µM] | fluorescence, % of fluorescent control [18] 0.151% [at 18.6 µM]

NC(=O)NC(=O)Cc1ccccc1
inactive: outcome [1] | outcome [2] | outcome [3] | Potency [4] | outcome [5] | Potency [6] | outcome [7] | outcome [8] | outcome [9] | outcome [10] | outcome [11] | outcome [12] | outcome [13] | outcome [14] | outcome [15] | outcome [16] | outcome [17] | outcome [18] | Potency [19] | outcome [20]

CC(C)(C)c1ccc(C=O)cc1
inactive: outcome [1] | outcome [2] | outcome [3] | Potency [4] | outcome [5] | Potency [6] | outcome [7] | outcome [8] | outcome [9] | outcome [10] | outcome [11] | outcome [12] | outcome [13] | outcome [14] | outcome [15] | outcome [16] | outcome [17] | outcome [18] | Potency [19]

CCCCCC1Nc2cc(C(F)(F)F)c(S(N)(=O)=O)cc2S(=O)(=O)N1 (centres undefined)
inactive: outcome [1] | outcome [2] | outcome [3] | Potency [4] | outcome [5] | Potency [6] | outcome [7] | outcome [8] | outcome [9] | outcome [10] | outcome [11] | outcome [12] | outcome [13] | outcome [14] | outcome [15] | outcome [16] | outcome [17] | outcome [18] | Potency [19] | outcome [20]

C1=C\CC/C=C\CC/1
inactive: outcome [1] | outcome [2] | outcome [3] | Potency [4] | outcome [5] | Potency [6] | outcome [7] | outcome [8] | outcome [9] | outcome [10] | outcome [11] | outcome [12] | outcome [13] | outcome [14] | outcome [15] | outcome [16] | outcome [17] | outcome [18]

O=C(O)c1ccccc1C(=O)Nc1ccc(S(=O)(=O)Nc2nccs2)cc1
inactive: outcome [1] | outcome [2] | outcome [3] | Potency [4] | outcome [5] | Potency [6] | outcome [7] | outcome [8] | outcome [9] | outcome [10] | outcome [11] | outcome [12] | outcome [13] | outcome [14] | outcome [15] | outcome [16] | outcome [17] | outcome [18] | Potency [19] | outcome [20]
